This is one part of a sample in which hits are shown more often than they occur.
Artemis endo inh – blocks endonuclease activity of human Artemis | recombinant Artemis, quenched FAM hairpin cleavage fluorescence | inhibition, % at 10 µM | 30,000 compounds, 0.78% hits | AID 686954;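 active = at 10 µM dose, at least 30% inhibition, measured as corrected fluorescence normalized to stimulator and neutral control wells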
Target sequence (Q96SD1 whole entry, looked up): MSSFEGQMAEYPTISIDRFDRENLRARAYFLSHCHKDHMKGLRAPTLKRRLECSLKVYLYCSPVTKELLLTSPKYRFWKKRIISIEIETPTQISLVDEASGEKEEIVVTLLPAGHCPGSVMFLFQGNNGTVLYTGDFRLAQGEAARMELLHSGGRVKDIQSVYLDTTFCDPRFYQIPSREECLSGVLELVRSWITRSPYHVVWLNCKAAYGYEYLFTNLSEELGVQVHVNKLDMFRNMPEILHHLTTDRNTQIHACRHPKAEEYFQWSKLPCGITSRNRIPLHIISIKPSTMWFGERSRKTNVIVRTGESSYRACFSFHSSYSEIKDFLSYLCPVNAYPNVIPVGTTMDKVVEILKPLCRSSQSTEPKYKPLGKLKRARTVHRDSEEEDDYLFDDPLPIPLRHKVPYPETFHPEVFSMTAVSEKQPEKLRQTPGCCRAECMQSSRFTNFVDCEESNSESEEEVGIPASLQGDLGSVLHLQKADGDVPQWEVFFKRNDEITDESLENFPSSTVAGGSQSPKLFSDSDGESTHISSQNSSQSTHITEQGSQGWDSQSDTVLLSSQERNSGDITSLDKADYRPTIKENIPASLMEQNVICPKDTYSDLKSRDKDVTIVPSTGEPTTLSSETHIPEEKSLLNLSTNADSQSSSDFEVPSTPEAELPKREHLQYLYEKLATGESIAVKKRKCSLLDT
An asterisk follows results filed as active.

SMILES	Artemis endo inh
CCn1c(SCC(=O)c2ccc(O)c(O)c2)nnc1-c1ccccc1	13
CCOc1ccc(NS(=O)(=O)c2ccc(NC(=O)C3CCCO3)cc2)cc1 (stereo unspecified)	12
COc1ccc(-c2nn(-c3ccccc3)cc2CO)cc1	4
Cc1cc(Nc2nc3ccccc3[nH]c2=O)n(-c2ccccc2)n1	4
COc1ccc(O)c(/C=N/NC(=O)CSc2nnc(C)n2-c2ccccc2)c1	0
Cc1cc(C)c(N2CCN(S(=O)(=O)N3CCCCCC3)CC2)c(C)c1	5
COc1ccc(C(=O)Nc2ccc(OCC(F)(F)C(F)F)c(C(F)(F)F)c2)cc1OC	10
Cc1noc(C)c1CSc1nnc(-c2ccncc2)n1-c1ccc(Cl)c(Cl)c1	-8
CCOC(=O)c1ccc(NC(=O)CCOc2ccccc2)cc1	2
Cc1[nH]n2c(=O)cc(C(C)(C)C)nc2c1-c1ccccc1	15
Cc1noc(C)c1S(=O)(=O)N(CCc1ccccc1)Cc1ccccc1	9
COc1ccccc1NCc1nnc(SCC(=O)N/N=C/c2ccco2)n1-c1ccc(Cl)cc1Cl	8
C(/C=C/c1ccco1)=N/N1CCN(c2ccccc2)CC1	0
Cc1ccc(CSCC(=O)N2CCOCC2)cc1	-12
CC(C)Cn1c2c(c(O)c(C(=O)Nc3ncccc3O)c1=O)CCCC2	30*
CCN(CCO)c1ccc(-n2c(N)c(C(=O)OC)c3nc4ccccc4nc32)cc1	-4
CCc1ccc2nc(N3C(=O)C(O)=C(C(=O)c4ccco4)C3c3cccs3)sc2c1 (stereo unspecified)	43*
Cc1ccc(-n2[nH]c(C)c(/C=C3/C=Nc4ccccc43)c2=O)cc1C	7
CCSC1=N/C(=C\c2ccc3c(c2)OCO3)C(=O)S1	5
Cc1ccc(S(=O)(=O)NC(CC(=O)NCC2CCCO2)c2ccco2)cc1 (stereo unspecified)	-6
CCc1ccc(NC(=O)CNS(=O)(=O)c2c(C)noc2C)cc1	-8
N#Cc1c(NC(=O)CSc2ccccn2)oc(-c2ccccc2)c1-c1ccccc1	9
CN(Cc1cccs1)C(=O)CSc1nnnn1C	0
O=c1c2ccccc2nc(N/N=C/c2ccc(O)cc2)n1O	29
O=C1CC(c2ccccc2)n2nc(NC(=O)C3CCCO3)nc2N1 (stereo unspecified)	-8
SMILES	Artemis endo inh
CCOC(=O)c1ccc(NC(=O)CNS(=O)(=O)c2ccccc2)cc1	0
CSc1cccc(NC(=O)CN(c2cc(C)ccc2C)S(C)(=O)=O)c1	0
Cc1ccc(/C(O)=C2\C(=O)C(=O)N(c3cc(C)on3)C2c2cccc(Br)c2)cc1 (stereo unspecified)	12
CCOc1cc2c(C#N)c(N3CCOCC3)nc(N)c2c(N)n1	29
COc1cc(/C=N\NC(=O)Cn2nnc3ccccc32)cc(OC)c1OC	4
N#Cc1nc(-c2ccc(OCc3ccc(Cl)cc3)cc2)oc1NCCCn1ccnc1	49*
CC(C)C(=O)Nc1cccc(C(=O)Nc2nnc(C(C)(C)C)s2)c1	-1
Cc1ccc(N=Nc2c(N)[nH]n3c(=O)cc(-c4ccccc4)nc23)cc1	48*
COCCNC(=O)c1c(N)n(CCC2=CCCCC2)c2nc3ccccc3nc12	11
Cc1ccc(NC2=C/C(=N\S(=O)(=O)c3cccs3)c3ccccc3C2=O)c(C)c1	53*
Cc1sc(NC(=O)C2CCCCC2C(=O)O)c(C(N)=O)c1-c1ccc(C(C)(C)C)cc1 (stereo unspecified)	40*
Cc1cccc(-c2nnc3n2N=C(c2ccccc2Br)CS3)c1	12
O=C(Nc1nc2n(n1)C(c1ccccc1)CC(c1ccc(Cl)cc1)N2)c1ccco1 (stereo unspecified)	31*
COc1ccccc1N1CCN(c2nnc(-c3ccc(F)cc3)c3ccccc23)CC1	3
CCN1CCc2nc(NC(=O)CC(c3ccccc3)c3ccccc3)sc2C1	39*
CCOc1ccc(N2C(=O)CC(SC(=NC)Nc3ccc(F)cc3)C2=O)cc1 (stereo unspecified)	4
COc1ccc(S(=O)(=O)Nc2ccc3c(c2)OCCO3)cc1Cl	-2
O=C(c1ccco1)N1CCN(C(=O)c2cc(-c3ccncc3)nc3ccc(Br)cc23)CC1	11
Cc1cc(N2C(=O)C(O)=C(C(=O)c3ccco3)C2c2ccc(O)cc2)no1 (stereo unspecified)	-2
CCCCOC(=O)Nc1ccc(C)c(Cl)c1	2
CC1=NN(c2cccc(C(=O)O)c2)C(=O)/C1=C\C=C\c1ccco1	31*
CCCSc1nc2sc3c(c2c(=O)[nH]1)CCN(Cc1ccccc1)C3	21
O=C(N/N=C/c1ccco1)c1cc(-c2ccc3ccccc3c2)n[nH]1	23
CCN(CC)S(=O)(=O)c1ccc(N(C)Cc2cccnc2)nc1	-15
CC(C)COC(=O)Nc1nnc(SCCOc2ccccc2)s1	3
SMILES	Artemis endo inh
CCOC(=O)C(C)n1ncn2cccc2c1=O (stereo unspecified)	33*
CNc1oc(-c2ccc(OCc3ccccc3)cc2)nc1C#N	2
N#CC1=C2C=CC=CN2CC1=O	4
Cc1c(C(=O)N2CCCCC2)sc(NC(=O)C23CC4CC(CC(C4)C2)C3)c1C#N	7
COc1ccc(C2=[N+]([O-])C(C)(C)N(O)C2C)cc1 (stereo unspecified)	-10
COc1ccc2c(c1[N+](=O)[O-])CCC/C2=N/OC(=O)c1cccc2ccccc12	2
COc1ccc(Nc2nc(NCc3ccco3)nc(N/N=C/c3ccccc3)n2)cc1	72*
CCc1nc(C)c(C#N)c2cc(OC)c(OC)cc12	4
Cc1ccc(NC(=O)CC2SC(=O)N(c3ccccc3)C2=O)cc1 (stereo unspecified)	-4
Cc1cc(C)c2c3c(cn2n1)c(=O)n(C)c(=O)n3C	0
CCOC(=O)C1CSC(CC(=O)Nc2ccc(Cl)c(Cl)c2)C(=O)N1 (stereo unspecified)	-9
CC1CCCCN1C(=O)c1ccc(S(=O)(=O)N2CCCCC2C)cc1 (stereo unspecified)	-3
Cc1cccc(C(=O)N2CCN(c3ccc([N+](=O)[O-])c(NCc4ccco4)c3)CC2)c1	28
CCOC(=O)c1c(C)[nH]c(C=Nc2ccc(OC)cc2)c1O	10
c1ccc(N2CCN(c3nc(NCc4ccco4)c4ccccc4n3)CC2)cc1	25
c1ccc(-c2nc3c(ccc4ccccc43)[nH]2)nc1	44*
Cn1c(Oc2ccccc2)c(C=O)c2ccccc21	-7
COc1cccc(OC)c1-c1nn2c(-c3cc(-c4ccccc4)n[nH]3)nnc2s1	80*
O=C(Cn1cnc2c(cnn2-c2ccc(F)cc2)c1=O)NCC1CCCO1 (stereo unspecified)	33*
C=CCNC(=O)C1CCN(c2c([N+](=O)[O-])cc(C(F)(F)F)cc2[N+](=O)[O-])CC1	7
Cc1ccc(CNC(=O)CSc2nc(N3CCCCC3)nc(N3CCCCC3)n2)cc1	9
O=C(O)c1cc(-c2ccco2)nc2ccc(Br)cc12	42*
COc1ccccc1NC(=O)CN1CCN(CC(=O)Nc2ccc(OCc3ccccc3)cc2)CC1	5
CC1=C(C(=O)Nc2cccnc2)C(c2ccc3c(c2)OCO3)C2=C(CCCC2=O)N1 (stereo unspecified)	-7
CCn1c(=O)c(C(=O)Nn2c(C)nc3ccccc3c2=O)c(O)c2ccccc21	12
SMILES	Artemis endo inh
Cc1[nH]c2ccccc2c1C(c1ccccn1)c1c(C)[nH]c2ccccc12	-4
Cn1ncc(C#N)c1NC(=O)c1cc(-c2ccccc2Cl)on1	-8
CNc1nc(Cl)nc(NC(C)(C)C)n1	0
CC(C)CC(c1nnnn1C(C)C)N1CCN(c2ccccc2)CC1 (stereo unspecified)	-4
CCCOc1ccc(C(=O)NNC(=S)NC(=O)c2cc(-c3ccccc3)nc3ccccc23)cc1	11
COc1ccc(Nc2nc(N3CCCC3)c3ccccc3n2)cc1	33*
